Several values for one entry are separate records, joined by “and”; a condition that tells them apart may be missing. Identical values can stand only once. The panel holds about 79,000 compounds, 15% with a hit somewhere; the sample as a whole holds those more often. The source holds several records for some structures; these can differ, active in one and inactive in another. Activity calls are given as the source filed them. No stated cut-off is given here; in the data, active means growth inhibition above about 70%; inactive means the rest.

The nature of test [1]: NCI Yeast Anticancer Drug Screen. Data for the rad50 strain (AID 155).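 Further: 0% = growth of vehicle-only cultures of the same strain.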 The following applies: S. cerevisiae rad50 strain growth inhibition, stronger effect = higher value. The gist of the method:
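Relative growth inhibition (compound vs vehicle) was measured in yeast with a defined repair-gene alteration.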

Test [2] in a line: NCI Yeast Anticancer Drug Screen. Data for the mec2-1 strain (AID 157). The conditions noted are these: S. cerevisiae mec2-1 strain, stronger effect = higher value. The procedure, abridged: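 Using mec2-1 yeast: add compound, measure growth, express inhibition versus vehicle-treated cultures.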
Test [3] can be described thus: NCI Yeast Anticancer Drug Screen. Data for the sgs1 mgt1 strain (AID 161).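 Further: 0% = growth of cultures given vehicle only.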 The conditions noted are these: S. cerevisiae sgs1 mgt1 strain, stronger effect = higher value. The gist of the method:
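Growth of a repair-deficient yeast mutant was monitored after compound treatment and expressed as inhibition relative to vehicle-treated cultures.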

Test [4] is described as follows: NCI Yeast Anticancer Drug Screen. Data for the cln2 rad14 strain (AID 165).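 Further: 0% = growth equal to vehicle treated cultures.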 The conditions noted are these: S. cerevisiae cln2 rad14 strain, stronger effect = higher value. The gist of the method:
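Yeast strain cln2 rad14, bearing defects in cell cycle control and DNA repair, serves as the test system; values reflect growth inhibition compared with vehicle.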

The nature of test [5]: NCI Yeast Anticancer Drug Screen. Data for the bub3 strain (AID 167). The conditions noted are these: S. cerevisiae bub3 mutant strain, stronger effect = higher value. The procedure, abridged: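 Screening used yeast with an engineered genetic alteration affecting cell cycle control. Compound-exposed cultures were compared with vehicle cultures, and reduced growth was taken as inhibition.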

Test [6] is described as follows: NCI Yeast Anticancer Drug Screen. Data for the mlh1 rad18 strain (AID 175). The following applies: S. cerevisiae mlh1 rad18 strain growth inhibition, stronger effect = higher value. The gist of the method: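 Steps: expose repair-defective yeast to compound; measure growth; express inhibition against vehicle-treated controls.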
Setting [7] is: at 5.0 µM (retest, dose inferred, filed as 0.5).
The mark [8] stands for this setting: at 50.0 µM (retest, dose inferred, filed as 5.0).

Turning to `CCOc1cc(/C=C/[N+](=O)[O-])ccc1O`, the growth inhibition is -112% (inactive) in test [1] (setting [7]); 93% (active) in test [1] (setting [8]); 77.2% (active) in test [1] (at 50.0 µM); -44% (inactive) in test [2] (setting [7]); 73% (active) in test [2] (setting [8]); 65.8% (inactive) in test [2] (at 50.0 µM). In addition, the growth inhibition in test [3] (setting [7]) is -46% (inactive); in test [3] (setting [8]), 95% (active); in test [3] (at 50.0 µM), 77.7% (active); in test [4] (setting [7]) it was -52% (inactive); in test [4] (setting [8]), 75% (active); in test [4] (at 50.0 µM), 55% (inactive). The growth inhibition in test [5] (setting [7]) was -60% (inactive); in test [5] (setting [8]), 90% (active); in test [5] (at 50.0 µM) it was 43.4% (inactive); in test [6] (setting [7]), -93% (inactive); in test [6] (setting [8]), 94% (active); in test [6] (at 50.0 µM), 96.6% (active).

`O=S(=O)([O-])[O-].[Fe+2].c1ccc(/C(=N\Nc2ccccn2)c2ccccn2)cc1`: the growth inhibition in test [1] (setting [7]) was 3% (inactive); in test [1] (setting [8]) it was 33% (inactive); in test [1] (at 50.0 µM), 12.9% (inactive); in test [2] (setting [7]), -2% (inactive); in test [2] (setting [8]) it was 39% (inactive); in test [2] (at 50.0 µM), 82.2% (active). The growth inhibition in test [3] (setting [7]) is -4% (inactive); in test [3] (setting [8]), 22% (inactive); in test [3] (at 50.0 µM), 16.1% (inactive); in test [4] (setting [7]), -3% (inactive); in test [4] (setting [8]) it was -8% (inactive); in test [4] (at 50.0 µM), 13.5% (inactive). Moreover, the growth inhibition in test [5] (setting [7]) is 1% (inactive); in test [5] (setting [8]) it was 1% (inactive); in test [5] (at 50.0 µM), 1.75% (inactive); in test [6] (setting [7]), -3% (inactive); in test [6] (setting [8]), 7% (inactive); in test [6] (at 50.0 µM) it was 25.8% (inactive).

As for `COc1ccc(OC)c(C=O)c1`, the growth inhibition in test [1] (setting [7]) was 1% (inactive); in test [1] (setting [8]), 5% (inactive); in test [1] (at 50.0 µM) it was 24.9% (inactive); in test [2] (setting [7]), 0% (inactive); in test [2] (setting [8]) it was 7% (inactive); in test [2] (at 50.0 µM), -12.2% (inactive). Also, the growth inhibition in test [3] (setting [7]) is -2% (inactive); in test [3] (setting [8]), 12% (inactive); in test [3] (at 50.0 µM), -11.7% (inactive); in test [4] (setting [7]) it was 2% (inactive); in test [4] (setting [8]), 4% (inactive); in test [4] (at 50.0 µM) it was -38.2% (inactive). For the same molecule, the growth inhibition was 2% (inactive) in test [5] (setting [7]); 7% (inactive) in test [5] (setting [8]); -35% (inactive) in test [5] (at 50.0 µM); -1% (inactive) in test [6] (setting [7]); 14% (inactive) in test [6] (setting [8]); -8% (inactive) in test [6] (at 50.0 µM).

For `FC(F)(F)c1nnn[n-]1.[Au+].c1ccc([PH+](c2ccccc2)c2ccccc2)cc1`, the growth inhibition in test [1] (setting [7]) was 99% (active); in test [1] (setting [8]), 97% (active); in test [1] (at 50.0 µM) it was 97.6% (active); in test [2] (setting [7]), 100% (active); in test [2] (setting [8]), 97% (active); in test [2] (at 50.0 µM), 97.2% (active). For the same molecule, the growth inhibition in test [3] (setting [7]) was 99% (active); in test [3] (setting [8]), 98% (active); in test [3] (at 50.0 µM), 95.6% (active); in test [4] (setting [7]) it was 99% (active); in test [4] (setting [8]), 96% (active); in test [4] (at 50.0 µM), 94.5% (active). In addition, the growth inhibition in test [5] (setting [7]) is 98% (active); in test [5] (setting [8]), 97% (active); in test [5] (at 50.0 µM), 96.3% (active); in test [6] (setting [7]) it was 99% (active); in test [6] (setting [8]) it was 97% (active); in test [6] (at 50.0 µM), 94.7% (active).

Take `Oc1cc[c]([Hg][Cl])cc1`: the growth inhibition in test [1] (setting [7]) is 99% (active); in test [1] (setting [8]), 99% (active); in test [1] (at 50.0 µM), 99.5% (active) and 100% (active); in test [2] (setting [7]), 100% (active); in test [2] (setting [8]), 100% (active); in test [2] (at 50.0 µM) it was 99.5% (active) and 99.7% (active). Also, the growth inhibition in test [3] (setting [7]) was 100% (active); in test [3] (setting [8]), 99% (active) and 100% (active); in test [3] (at 50.0 µM), 99.1% (active) and 100% (active); in test [4] (setting [7]), 99% (active); in test [4] (setting [8]), 99% (active); in test [4] (at 50.0 µM) it was 98.2% (active) and 99.5% (active). For the same molecule, the growth inhibition in test [5] (setting [7]) was 99% (active) and 100% (active); in test [5] (setting [8]), 99% (active) and 100% (active); in test [5] (at 50.0 µM), 99.6% (active) and 99.7% (active); in test [6] (setting [7]), 99% (active); in test [6] (setting [8]) it was 99% (active); in test [6] (at 50.0 µM), 99.2% (active) and 99.3% (active).

In the case of `CC(O[Si](c1ccccc1)(c1ccccc1)C(C)(C)C)[C@H](NC(=O)OC(C)(C)C)C(=O)O` (some centres not stated), the growth inhibition in test [1] (setting [7]) was -13% (inactive); in test [1] (setting [8]), 58% (inactive); in test [1] (at 50.0 µM) it was 86% (active); in test [2] (setting [7]) it was -4% (inactive); in test [2] (setting [8]), 97% (active); in test [2] (at 50.0 µM), 86.3% (active). In addition, the growth inhibition in test [3] (setting [7]) was 13% (inactive); in test [3] (setting [8]), 47% (inactive); in test [3] (at 50.0 µM), 88% (active); in test [4] (setting [7]), -15% (inactive); in test [4] (setting [8]) it was 98% (active); in test [4] (at 50.0 µM) it was 89.6% (active). The growth inhibition in test [5] (setting [7]) is -9% (inactive); in test [5] (setting [8]) it was 95% (active); in test [5] (at 50.0 µM), 55.5% (inactive); in test [6] (setting [7]), 1% (inactive); in test [6] (setting [8]), 68% (inactive); in test [6] (at 50.0 µM) it was 92.9% (active).

For the molecule `CCC/C=[CH]/[Hg][Cl]`, the growth inhibition in test [1] (setting [7]) was 99% (active); in test [1] (setting [8]) it was 99% (active); in test [1] (at 50.0 µM) it was 99.2% (active); in test [2] (setting [7]) it was 100% (active); in test [2] (setting [8]), 100% (active); in test [2] (at 50.0 µM) it was 99.5% (active). In addition, the growth inhibition in test [3] (setting [7]) was 100% (active); in test [3] (setting [8]), 99% (active); in test [3] (at 50.0 µM), 99.5% (active); in test [4] (setting [7]), 97% (active); in test [4] (setting [8]), 99% (active); in test [4] (at 50.0 µM), 99.3% (active). Besides, the growth inhibition was 99% (active) in test [5] (setting [7]); 99% (active) in test [5] (setting [8]); 99.4% (active) in test [5] (at 50.0 µM); 100% (active) in test [6] (setting [7]); 99% (active) in test [6] (setting [8]); 99.4% (active) in test [6] (at 50.0 µM).

For the molecule `Cc1ccc([C@H]2N[C@@H]2c2ccccn2)cc1`, the growth inhibition is -16% (inactive) in test [1] (setting [7]); -22% (inactive) in test [1] (setting [8]); 6.35% (inactive) in test [1] (at 50.0 µM); -18% (inactive) in test [2] (setting [7]); 1% (inactive) in test [2] (setting [8]); 7% (inactive) in test [2] (at 50.0 µM). Further, the growth inhibition was -5% (inactive) in test [3] (setting [7]); -12% (inactive) in test [3] (setting [8]); 3.45% (inactive) in test [3] (at 50.0 µM); -15% (inactive) in test [4] (setting [7]); -5% (inactive) in test [4] (setting [8]); 30.1% (inactive) in test [4] (at 50.0 µM). Besides, the growth inhibition in test [5] (setting [7]) was -4% (inactive); in test [5] (setting [8]) it was -2% (inactive); in test [5] (at 50.0 µM), -2.75% (inactive); in test [6] (setting [7]) it was -5% (inactive); in test [6] (setting [8]), -10% (inactive); in test [6] (at 50.0 µM), 19% (inactive).

`O=C(O)CCCC1CCCCC1`: the growth inhibition is 0% (inactive) in test [1] (setting [7]); 39% (inactive) in test [1] (setting [8]); 55.1% (inactive) and 57% (inactive) in test [1] (at 50.0 µM); -2% (inactive) in test [2] (setting [7]); 21% (inactive) in test [2] (setting [8]); 37.4% (inactive) and 12.7% (inactive) in test [2] (at 50.0 µM). In addition, the growth inhibition was 4% (inactive) in test [3] (setting [7]); 43% (inactive) in test [3] (setting [8]); 43% (inactive) and 44.3% (inactive) in test [3] (at 50.0 µM); 4% (inactive) in test [4] (setting [7]); 27% (inactive) in test [4] (setting [8]); 38.4% (inactive) and 46.7% (inactive) in test [4] (at 50.0 µM). For the same molecule, the growth inhibition was -1% (inactive) in test [5] (setting [7]); 52% (inactive) in test [5] (setting [8]); 30.5% (inactive) and 62.9% (inactive) in test [5] (at 50.0 µM); 2% (inactive) in test [6] (setting [7]); 51% (inactive) in test [6] (setting [8]); 8.95% (inactive) and 79.8% (active) in test [6] (at 50.0 µM).
